Assay outcomes from PubChem BioAssay.
The list is not random: actives were taken first. Their share in the collection is about 1.6%.
KCNQ2 block: inhibitors of rat KCNQ2 potassium channel; O88943; CHO-K1 KCNQ2, FluxOR thallium flux, 20 min; active compounds read low; B-score at 10 µM; 1.1% of 310,000 active; AID 2156;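 active means fluorescence ratio B-score at most minus 3 library SDs, with starting brightness B-score within 2 library SDs, cut at about -5.5 in these data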
KCNQ2 pot: potentiators of rat KCNQ2 potassium channel; CHO-K1 KCNQ2, FluxOR thallium flux fluorescence; active compounds read high; B-score at 10 µM; 0.54% of 310,000 active; AID 2239;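 active means fluorescence ratio B-score at least 3 SD of library B-scores, with initial fluorescence B-score within 3 of them, cut at about 5.3 in these data; same plate scores as AID 2156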;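 further: B-score of peak minus minimum over baseline fluorescence ratio after K+ and Tl+ stimulus; positive B-score means potentiation of KCNQ2 with more thallium influx and brighter signal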
KCNQ2 inh conf: confirmation of rat KCNQ2 potassium channel inhibitors | shares compounds with KCNQ2 block | KCNQ2-expressing cells, thallium flux, inhibition; active compounds read low | activity change, negative = inhibition, % at 10 µM | 57% of 1,000 active
KCNQ1 spec: KCNQ2 inhibitor that also affects human KCNQ1 channel; activity change, negative = inhibition, % at 10 µM; KCNQ1-expressing cells, FluxOR thallium flux fluorescence; active compounds read low; shares compounds with KCNQ2 block; AID 493026; 15% of 1,000 active;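 active means activity change at least 3 SD of negative controls below their mean in both duplicate wells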;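 further: CHO cells stably transfected with KCNQ1 and depolarized by potassium stimulus; peak minus minimum fluorescence over baseline after thallium addition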
CHO Tl ctr: KCNQ2 inhibitor counter-screen hit in parental CHO cells | shares compounds with KCNQ2 block | 14% of 1,000 active | thallium flux counter-screen; active compounds read low | activity change, % at 10 µM
KCNQ2 patch conf: confirmation of rat KCNQ2 potassium channel inhibitors. KCNQ2-expressing cells, automated patch clamp current. 49% of 550 active. calls only at 10 µM. shares compounds with KCNQ2 block. AID 588531
Kir21 conf inh: confirmation of mouse Kir2.1 potassium channel inhibitors; shares compounds with KCNQ2 pot; Kir2.1-expressing cells, FluxOR thallium flux fluorescence; active compounds read low; Tl flux remaining, % of negative control (active compounds read low), % at 10 µM; 41% of 2,300 active; AID 2032;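 active means Primary-screen hit whose thallium flux fell at least 3 control SD below untreated wells in both duplicates, with normal baseline fluorescence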
Target sequence (P35561 whole entry, looked up): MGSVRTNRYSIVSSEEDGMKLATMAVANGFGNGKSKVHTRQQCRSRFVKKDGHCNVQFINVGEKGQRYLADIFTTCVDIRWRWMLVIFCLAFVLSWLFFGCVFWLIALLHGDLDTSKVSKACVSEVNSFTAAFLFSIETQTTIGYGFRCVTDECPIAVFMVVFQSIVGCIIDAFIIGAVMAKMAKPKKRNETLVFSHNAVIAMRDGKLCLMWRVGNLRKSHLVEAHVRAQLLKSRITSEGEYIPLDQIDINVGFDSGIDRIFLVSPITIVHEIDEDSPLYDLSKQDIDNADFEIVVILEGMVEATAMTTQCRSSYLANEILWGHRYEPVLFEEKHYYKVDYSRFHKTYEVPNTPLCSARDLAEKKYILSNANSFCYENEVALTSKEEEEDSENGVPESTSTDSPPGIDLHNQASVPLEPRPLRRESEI
HEK293 Tl flux: counter-screen for Kir2.1 inhibitors: effect in parental HEK293 cells | shares compounds with KCNQ2 pot | FluxOR thallium flux fluorescence; 0% = unstimulated blank wells | FluxOR signal as % of negative control (100 = no effect), % at 10 µM | 19% of 2,300 active;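 active means dye signal at least 3 control SD above or below untreated wells in both duplicates, raw fluorescence within 3, either direction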;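 further: percent is based on the flux ratio of peak minus minimum fluorescence over baseline F0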
Of the large screens only hits and unclear results are named; the others gave an inactive call (follow-up assays come after a bar, where shown). Unless noted, how the calls were made is not given here.

Cc1ccc2cc(CNCCc3ccccc3C)c(=O)[nH]c2c1	none
CCOC(=O)c1ccccc1C(=O)OCC	none
Cc1ccc(N=C(/N=C(\N)N[N+](=O)[O-])Nc2ccc(C)cc2)cc1	none
O=P(Oc1ccccc1)(Oc1ccccc1)c1ccccc1	none (no result: KCNQ2 pot) | Kir21 conf inh 60.0% | HEK293 Tl flux inactive
CCCCCSc1cc(O)c(C(CNC)C(C)C)cc1OC (stereo not drawn)	none
O=P(Oc1ccccc1)(Oc1ccccc1)C(O)c1ccccc1 (stereo not drawn)	none (no result: KCNQ2 pot)
CCC1CCCCN1CC(=O)c1ccc(OC(F)F)cc1 (stereo not drawn)	none
CCOC(=O)c1cccc(-[n+]2c(-c3ccccc3)cc(-c3ccccc3)cc2-c2ccccc2)c1	KCNQ2 block -7.3 | KCNQ2 inh conf -31.5% | KCNQ1 spec inactive | CHO Tl ctr inactive | KCNQ2 patch conf inactive | Kir21 conf inh inactive | HEK293 Tl flux inactive
Cc1ccc(-c2cc(-c3ccc(C)cc3)[n+](C)o2)cc1	none (no result: KCNQ2 pot)
CCC1=CCN(CCc2c(C)[nH]c3ccccc23)CC1	none
C[n+]1c(-c2ccccc2)cc(-c2ccc(Cl)cc2)cc1-c1ccccc1	none
Fc1ccc(C(OCCN2CCCC2)c2ccc(Br)cc2)cc1 (stereo not drawn)	none (no result: KCNQ2 pot) | Kir21 conf inh 45.0% | HEK293 Tl flux inactive
COc1ccccc1N1CCN(Cc2ccc(SC)cc2)CC1	none
O=C(N/N=C/c1c(O)n(Cc2ccco2)c(=O)[nH]c1=O)c1ccccc1O	none (no result: KCNQ2 pot)
C/C=C(\C)C(=O)OC1C(C)=C2C(C1OC(=O)CCCCC)C(C)(OC(C)=O)CC(OC(=O)CCC)C1(O)C2OC(=O)C1(C)O (stereo not drawn)	none
c1ccc(-c2cc(-c3ccccc3)[n+](-c3ccccc3)c(-c3ccccc3)c2)cc1	KCNQ2 block -12.8 | KCNQ2 inh conf inactive | KCNQ1 spec inactive | CHO Tl ctr inactive | Kir21 conf inh 34.5% | HEK293 Tl flux inactive
C=CCn1c(O)c(C(C)=O)c(=O)[nH]c1=O (tested in a mixture with another compound)	none
COc1ccc(CNCCc2c(C)[nH]c3ccc(OC(F)(F)F)cc23)c(OC)c1	none (no result: KCNQ2 pot) | Kir21 conf inh inactive | HEK293 Tl flux inactive
CCCCCSc1cc(OC)c(CCN(C)C)cc1OC	none | Kir21 conf inh 45.0% | HEK293 Tl flux inactive
Fc1ccc(C(OCCN2CCCC2)c2ccc(F)cc2)cc1	none
COc1ccc2c(c1O)C13CCN(C)C(C2)C1CCC(=O)C3 (stereo not drawn)	none (no result: KCNQ2 pot)
CCOc1ccc(N2C(=O)NC(=O)/C(=C/c3cnc(SC)nc3)C2=O)cc1	none
CCc1ccc(CN2CCN(Cc3ccc(SC)cc3)CC2)cc1	none (no result: KCNQ2 pot) | Kir21 conf inh 27.0% | HEK293 Tl flux inactive
CCNc1cc(N2CCNCC2)ccc1[N+](=O)[O-]	none
Cc1ccc(-c2cc(-c3ccc(C)cc3)[n+](-c3ccccc3)c(-c3ccc(C)cc3)c2)cc1	KCNQ2 block -12.6 | KCNQ2 inh conf inactive | KCNQ1 spec inactive | CHO Tl ctr inactive | Kir21 conf inh 11.5% | HEK293 Tl flux inactive
Cc1cccc(CCNCc2cc3cccc(C)c3[nH]c2=O)c1	none | Kir21 conf inh 52.0% | HEK293 Tl flux inactive
COc1ccc2c(C)c(CCC(=O)N3C[C@H]4C[C@@H](C3)c3cccc(=O)n3C4)c(=O)oc2c1	none (no result: KCNQ2 pot)
CC(C)c1ccccc1NC1=NCCCS1	none
COc1ccc2[nH]c(C)c(CCNCc3cc(OC)c(OC)c(OC)c3)c2c1	none (no result: KCNQ2 pot)
